Experimental data published in PubChem BioAssay (Tox21).
Values joined by “and” are separate entries in the source; they are usually repeats but may differ in a detail not shown here. Identical values can stand only once. Records with an inconclusive call do not appear. Some structures have more than one record in an assay (separate samples or runs), and their calls can disagree. Active and inactive are the calls of the source. Unless noted, the call rests on the fitted dose curve.

How the values were obtained:
[1] = qHTS assay to identify small molecule agonists of the vitamin D receptor (VDR) signaling pathway - cell viability counter screen (AID 743224; active means well fitted curve in the direction sought with a large enough effect in the repeat runs; an effect the other way counts as inactive or inconclusive; further: nearly all actives have a fitted effect of over 50% in size; further: potency means the concentration at half of the fitted maximal effect)
Outline: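 VDR-bla cells, 4 h after plating, exposed to compounds for 16 h at 37C; viability then read in the same wells as CellTiter-Glo luminescence after 30 min at room temperature, following the bla FRET read.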

[2] = qHTS assay to identify small molecule antagonists of the vitamin D receptor (VDR) signaling pathway - cell viability counter screen (AID 743225; active means well fitted curve in the direction sought with a large enough effect in the repeat runs; an effect the other way counts as inactive or inconclusive; further: nearly all actives have a fitted effect of over 50% in size; further: potency means the concentration at half of the fitted maximal effect)
Outline: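 VDR-bla HEK 293T cells, 4 h pre-incubation at 37C, then compound plus 1-alpha,25-dihydroxyvitamin D3 (3 nM final) for 16 h. After the beta-lactamase FRET read, CellTiter-Glo was added to the same wells; luminescence after 30 min at room temperature.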

[3] = qHTS assay to identify small molecule agonists of the NFkB signaling pathway - cell viability counter screen (AID 1159515); further: nearly all actives have a fitted effect of over 55% in size; further: potency means the concentration at half of the fitted maximal effect
Outline: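 NFkB-bla ME-180 cells, 2,000/well, plated overnight at 37 C; compound added for 5 hr at 37 C. Viability read in the same wells as the bla reporter, by CellTiter-Glo luminescence after 30 min at room temperature.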

[4] = qHTS assay to identify small molecule agonists of the endoplasmic reticulum stress response signaling pathway (AID 1159516; active means well fitted activation curve with a large enough effect in the signal ratio in the repeat runs, not every such curve was filed as active; the % refers to the signal ratio; further: potency means the concentration at half of the fitted maximal effect)
Outline: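 CellSensor ESRE-bla HeLa cells, 1,500 per well, plated overnight, then exposed to compounds for 5 hr at 37 C. Beta-lactamase reporter read with LiveBLAzer B/G FRET substrate after 2 hr at room temperature, 405 nm excitation, 460 and 530 nm emission.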

[5] = qHTS assay to identify small molecule agonists of the endoplasmic reticulum stress response signaling pathway - cell viability counter screen (AID 1159517); further: nearly all actives have a fitted effect of over 50% in size; further: potency means the concentration at half of the fitted maximal effect
Outline: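 Cells, HeLa ESRE-bla; density, 1,500/well; dosing, 5 hr at 37 C, 5% CO2; readout, CellTiter-Glo luminescence after 30 min RT.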

[6] = qHTS assay to identify small molecule antagonists of the retinoid-related orphan receptor gamma (ROR-gamma) signaling pathway - cell viability counter screen (AID 1159520; active means well fitted curve in the direction sought with a large enough effect in the repeat runs; an effect the other way counts as inactive or inconclusive; further: nearly all actives have a fitted effect of over 50% in size)
Outline: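 Cytotoxicity was read from cellular ATP (CellTiter-Glo luminescence) after 16 hr at 37 C with 1 uM doxycycline induction. The inducer was added 2 hr after compound transfer to Tet-on ROR gamma CHO cells.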

[7] = target: Nuclear receptor ROR-gamma (Homo sapiens) (UniProt P51449); test: qHTS assay to identify small molecule antagonists of the retinoid-related orphan receptor gamma (ROR-gamma) signaling pathway (AID 1159521; active means well fitted curve in the direction sought with a large enough effect in the repeat runs; an effect the other way counts as inactive or inconclusive; further: nearly all actives have a fitted effect of over 50% in size; further: potency means the concentration at half of the fitted maximal effect)
Outline: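 Tet-on RORγ CHO cells carrying a ROR response element–luciferase reporter were pretreated with compounds for 2 h, then induced with 1 uM (final) doxycycline hyclate for 16 h at 37 C. Antagonism was read as decreased ONE-Glo luminescence.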

[8] = qHTS assay to identify small molecule agonists of the AP-1 signaling pathway (AID 1159526)
[9] = target: Retinoic acid receptor RXR-alpha (Homo sapiens) (UniProt P19793); test: qHTS assay to identify small molecule agonists of the RXR signaling pathway (AID 1159527); further: nearly all actives have a fitted effect of over 35% in size; further: potency means the concentration at half of the fitted maximal effect
Sequence of Retinoic acid receptor RXR-alpha (Homo sapiens) (P19793 whole entry, looked up): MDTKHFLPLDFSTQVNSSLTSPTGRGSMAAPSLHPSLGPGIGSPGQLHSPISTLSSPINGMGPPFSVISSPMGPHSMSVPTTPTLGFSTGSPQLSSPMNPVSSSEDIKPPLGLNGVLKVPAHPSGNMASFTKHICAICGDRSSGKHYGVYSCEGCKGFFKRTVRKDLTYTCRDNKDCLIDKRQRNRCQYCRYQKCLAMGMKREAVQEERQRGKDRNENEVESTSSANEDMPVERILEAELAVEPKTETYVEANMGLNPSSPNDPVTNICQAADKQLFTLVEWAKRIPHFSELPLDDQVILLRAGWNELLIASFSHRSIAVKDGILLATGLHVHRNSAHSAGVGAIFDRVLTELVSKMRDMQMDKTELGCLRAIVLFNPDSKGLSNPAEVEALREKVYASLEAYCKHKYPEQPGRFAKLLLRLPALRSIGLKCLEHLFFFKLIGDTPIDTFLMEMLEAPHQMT
Outline: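 GeneBLAzer RXR-alpha-UAS-bla HEK 293T cells in medium with 2% charcoal-stripped FBS, pre-incubated 5 hr at 37 C, then exposed to compounds 16 hr. Beta-lactamase reporter read by FRET substrate, 2 hr room temperature, 460/530 nm emission.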

[10] = qHTS assay to identify small molecule agonists of the AP-1 signaling pathway - cell viability counter screen (AID 1159525); further: nearly all actives have a fitted effect of over 55% in size
Outline: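 Luminescent ATP readout (Cell Titer Glo, 30 min RT), normalised to DMSO and tetra n-octyl ammonium bromide controls. Cells were ME-180 AP-1-bla in 0.5% dialyzed FBS Opti-MEM, with a 5 h, 37 °C compound exposure.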

Measured: Potency

CCCCCCC(C)O (stereo not drawn)
17.7 µM (active) and inactive: [9]
not listed: [10]
inactive: all other assays above

Brc1nc2ccccc2s1
not listed: [10]
inactive: all other assays above

Nc1ccc(O)c(N)c1
inactive and 54.9 µM (active): [5]
not listed: [10]
inactive: all other assays above

CN(Cc1cnc2nc(N)nc(N)c2n1)c1ccc(C(=O)N[C@@H](CCC(=O)O)C(=O)O)cc1
active: [1] 30.9 nM and 188 nM | [2] 0.213 µM
not listed: [9] | [10]
inactive: all other assays above

COc1ccc2nc(N)sc2c1
not listed: [9] | [10]
inactive: all other assays above

c1ccc2c(c1)ccc1cc3c(ccc4ccccc43)cc12
active: [4] 7.67 µM
not listed: [10]
inactive: all other assays above

Clc1ccc(Sc2cc(Cl)c(Cl)cc2Cl)cc1
not listed: [2] | [10]
inactive: all other assays above

C=CN1CCCC1=O
not listed: [10]
inactive: all other assays above

O=C(O)COCCN1CCN(C(c2ccccc2)c2ccc(Cl)cc2)CC1 (stereo not drawn)
not listed: [10]
inactive: all other assays above

CC(=O)Oc1ccc(C(c2ccc(OC(C)=O)cc2)c2ccccn2)cc1
active: [3] 546 nM and 1.07 µM
not listed: [5] | [8] | [10]
inactive: all other assays above

CCCCCCCCCCCCCO
not listed: [7]
inactive: all other assays above

CN(C)C
not listed: [7]
inactive: all other assays above

COc1ccc(-c2coc3cc(O)cc(O)c3c2=O)cc1
not listed: [7] | [8] | [10]
inactive: all other assays above

Oc1c(Cl)ccc(Cl)c1Cl
not listed: [7]
inactive: all other assays above

CCCCCCCCCCC(CO)CCCCCCCC (stereo not drawn)
not listed: [7] | [10]
inactive: all other assays above

C=C[C@H]1CN2CC[C@H]1C[C@H]2[C@H](O)c1ccnc2ccc(OC)cc12
not listed: [1] | [2] | [7]
inactive: all other assays above

C[C@]12CC[C@@H]3c4ccc(O)cc4CC[C@H]3[C@@H]1CC[C@H]2O
active: [7] 17.5 µM
not listed: [8] | [9] | [10]
inactive: all other assays above

CCCN1C=CN(C)C1
not listed: [7]
inactive: all other assays above

C=C[C@H]1CN2CC[C@H]1C[C@@H]2[C@@H](O)c1ccnc2ccc(OC)cc12
not listed: [1] | [2] | [7]
inactive: all other assays above

Cc1ccc(/C(=C\CN2CCCC2)c2ccccn2)cc1
not listed: [7] | [8]
inactive: all other assays above

CC[C@]12CCCN3CCc4c(n(c5ccccc45)[C@@](O)(C(=O)OC)C1)[C@@H]32
not listed: [7] | [8]
inactive: all other assays above

Nc1ccc(N)c(Cl)c1
not listed: [7] | [8] | [10]
inactive: all other assays above

O=C1CCc2ccccc2O1
not listed: [7]
inactive: all other assays above

OCCNCCO
not listed: [7] | [9] | [10]
inactive: all other assays above

C=CCNCC=C
not listed: [7] | [10]
inactive: all other assays above

CC/C(=C(/CC)c1ccc(O)cc1)c1ccc(O)cc1
54.9 µM (active) and inactive: [5]
active: [1] 24.3 µM
not listed: [7]
inactive: all other assays above
